MPTP inh: blocks calcium-induced mitochondrial swelling | isolated mouse mitochondria, Ca2+ swelling absorbance, 30 min | hit rate 1.4% among 360,000 | inhibition, % at 10 µM | AID 602449;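 active means inhibition of 50% or more, scaled per plate between neutral and stimulator controls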;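 further: 0% = DMSO wells given calcium and 100% = 1 mM EGTA wells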
dFosB activator: activators of mouse delta FosB homodimer; P13346; purified delta FosB, TAMRA-CDK5 oligo fluorescence polarization; percent of positive-control signal above neutral wells; activation, % at 25 µM; hit rate 0.99% among 340,000; AID 493131;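 active means mean activation above about 17%, with every replicate also reaching it, limit read from the data, passing the limit was not always enough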
Target sequence (P13346 whole entry, looked up): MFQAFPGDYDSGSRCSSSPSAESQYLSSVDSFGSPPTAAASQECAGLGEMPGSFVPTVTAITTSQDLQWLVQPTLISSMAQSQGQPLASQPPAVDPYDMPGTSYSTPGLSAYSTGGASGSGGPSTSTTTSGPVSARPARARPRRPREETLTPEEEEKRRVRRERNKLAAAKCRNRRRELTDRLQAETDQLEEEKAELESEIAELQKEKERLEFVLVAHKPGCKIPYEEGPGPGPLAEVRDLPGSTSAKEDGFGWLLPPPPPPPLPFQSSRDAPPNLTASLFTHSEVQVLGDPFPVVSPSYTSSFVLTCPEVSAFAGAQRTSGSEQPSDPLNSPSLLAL
HSF1 activator: increases HSF-1 driven luciferase reporter signal. NIH3T3-HGL HSF-1 luciferase reporter, MG132, 8 h; 100% = twice DMSO control signal. activation, % at 9 µM. hit rate 1.7% among 300,000;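 active means mean replicate activation of at least 50% with a set share of replicates each reaching 50%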;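 further: 0% = median of the neutral control wells and 100% = twice that signal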
HSP90 inh: inhibitors of HSP90 luciferase refolding in rabbit reticulocyte lysate. luciferase refolding luminescence, 3 h. inhibition, % at 5.6 µM. hit rate 0.91% among 290,000. AID 1789;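 active means inhibition above the screen-wide mean plus 3 SD, computed separately per campaign, cut at about 16% in these data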;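 further: 0% = DMSO wells and 100% = 60 µM geldanamycin wells; inhibitors lower the luminescence because luciferase stays unfolded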
Platelet DG rel: platelet dense granule release activity | hit rate 0.22% among 300,000 | human platelet-rich plasma, SFLLRN dense granule ATP release, luminescence | inhibition, %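 (compounds screened at 7.5 µM in platelet-rich plasma)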;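 active means mean replicate score, as percent of positive control, at or above 50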
HSF1 inh: HSF1 inhibition; AID 2098; activity change, negative = inhibition, % at 7.5 µM (by protocol); hit rate 0.77% among 300,000; NIH3T3-HGL HSE-luciferase, MG132-induced, luminescence 8 h; stronger effect = lower value;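 active means more than half of replicate wells show activity change below -50%, luminescence cut by over half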;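 further: luciferase reports HSF-1 transcriptional activity via heat shock element; 0% = median of DMSO wells and -100% = zero luminescence signal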
Starred values were filed as active, the others as inactive. This is a sample that favours compounds with a hit; in the whole collection about 4.9% have one here.

Screening O=C(/C=C/c1ccc(Cl)c(Cl)c1)Nc1cccnc1 returned MPTP inh 20.7, dFosB activator -8.6, HSF1 activator 14.6, Platelet DG rel 0.4 and HSF1 inh 16.2.
`Cc1ccc(S(=O)(=O)Nc2ccc(Br)cc2C(NCC(=O)O)c2ccccc2)cc1` (stereo not drawn) gave MPTP inh 1.2, dFosB activator -3.4, HSF1 activator 12.0, HSP90 inh -3.6, Platelet DG rel -9.0 and HSF1 inh 7.3.
Cc1ccc2oc(-c3ccccc3)nc2c1 was read as MPTP inh -2.2, dFosB activator -10.7, HSF1 activator 69.1*, HSP90 inh -4.7, Platelet DG rel 18.6 and HSF1 inh 35.5.
For CCc1nc2ccc(C(=O)NCCN3CCOCC3)cn2c1N(C)Cc1ccc(OC)cc1 the results were MPTP inh -0.6.
For COC(=O)c1ccc(COc2ccccc2/C=C(\C#N)C(=O)Nc2c(C)cccc2C)cc1 the results were MPTP inh -3.8, dFosB activator 4.5, HSF1 activator 147.8*, HSP90 inh -1.0, Platelet DG rel -4.1 and HSF1 inh 126.3.
`Cc1cc(C)cc(N2C(=O)CN(Cc3ccccc3)C2=S)c1` gave MPTP inh 0.5, dFosB activator -6.5, HSF1 activator -81.6, HSP90 inh 14.3, Platelet DG rel 14.2 and HSF1 inh -77.8*.
For NC(=O)N1CCN(C(=O)c2ccco2)CC1 the results were MPTP inh 2.0, dFosB activator -10.3, HSF1 activator 5.0, HSP90 inh -2.5, Platelet DG rel 50.8* and HSF1 inh -2.1.
`CCOC(=O)[C@@H]1[C@H]2COc3ccccc3[C@@H]2N2C(=O)N(c3ccc(OC)cc3)C(=O)[C@]12C` gave MPTP inh 0.3, dFosB activator -4.5, HSF1 activator -7.7, Platelet DG rel 0.4 and HSF1 inh -1.4.
Screening COc1ccc(-c2cc(C(=O)Nc3cc(C)nn3-c3ccccc3)no2)cc1OC returned MPTP inh 1.9, dFosB activator -2.4, HSF1 activator -0.4, HSP90 inh -1.3, Platelet DG rel 1.1 and HSF1 inh 5.0.
Screening CSc1ncccc1C(=O)OCc1ccccc1 returned MPTP inh -0.9, dFosB activator 12.6, HSF1 activator 57.7*, HSP90 inh 1.9, Platelet DG rel 6.0 and HSF1 inh 27.6.
CCOC(=O)C1CCN(c2ncnc3c2cnn3-c2ccccc2)CC1 was read as MPTP inh -2.0, dFosB activator 2.0, HSF1 activator -19.9, HSP90 inh -0.5, Platelet DG rel 3.6 and HSF1 inh 1.4.
`CCOc1ccccc1Nc1cc2n(c(=O)n1)CCc1cc(OC)c(OC)cc1-2` gave MPTP inh -0.3, dFosB activator -10.3, HSF1 activator 4.2, HSP90 inh 2.2, Platelet DG rel 89.8* and HSF1 inh -3.4.
`CC(=O)c1ccc(NC(=O)C2CCN(S(=O)(=O)c3cccc4cccnc34)CC2)cc1` gave MPTP inh -0.1, dFosB activator -8.9, HSF1 activator -69.0, HSP90 inh -0.2, Platelet DG rel -4.7 and HSF1 inh -62.2*.
For COc1cccc(N(CC(=O)N2CCN(C)CC2)S(=O)(=O)c2ccc(C)cc2)c1 the results were MPTP inh 2.5, dFosB activator -6.4, HSF1 activator -88.1, HSP90 inh -2.9, Platelet DG rel 1.9 and HSF1 inh -85.1*.
`CCOC1=C2[C@@H](CN(S(=O)(=O)c3ccc(C)cc3)[C@H]2c2cccc3ccccc23)[C@H]2C(=O)N(c3ccccc3)C(=O)[C@H]2C1` gave MPTP inh -0.3.
`COc1c(Cl)cccc1-c1cn2ccc(C)cc2n1` gave MPTP inh 1.5, dFosB activator -2.5, HSF1 activator 57.8*, HSP90 inh 2.7, Platelet DG rel 17.6 and HSF1 inh 26.4.
Screening CCOC(=O)N1CCN(C(=O)c2cc(S(=O)(=O)N3CCCC3)cn2C)CC1 returned MPTP inh 1.3, dFosB activator 3.3, HSF1 activator 31.2, HSP90 inh 4.8, Platelet DG rel -4.4 and HSF1 inh -1.6.
For O=C(Cc1ccccc1)Nc1ccc2c(c1)OC1(CCCC1)O2 the results were MPTP inh -0.4 and dFosB activator -8.1.
For CCc1ccc(N(C(=O)c2snc(C(N)=O)c2N)C(C(=O)NC2CCCC2)c2ccco2)cc1 (stereo not drawn) the results were MPTP inh 0.5, dFosB activator 7.8, HSF1 activator 6.0, HSP90 inh 0.4, Platelet DG rel -1.7 and HSF1 inh 3.7.
Screening CCOc1ccc(NC(=O)c2cccc(NC(=O)c3ccccc3)c2)cc1 returned MPTP inh 0.6, dFosB activator 2.7, HSF1 activator 7.9, HSP90 inh 2.7, Platelet DG rel 14.9 and HSF1 inh -1.5.
Screening c1ccc(N2CCN(c3nc4cc5c(cc4s3)OCO5)CC2)cc1 returned MPTP inh 2.1, dFosB activator -1.1, HSF1 activator 71.9*, HSP90 inh 0.7, Platelet DG rel -0.1 and HSF1 inh 48.0.
Screening COc1cccc(C(=O)NNC(=S)NC2CCCCC2)c1 returned MPTP inh 0.5, dFosB activator 2.0, HSF1 activator 27.8, HSP90 inh -2.7, Platelet DG rel -9.9 and HSF1 inh 9.7.
Screening CCOc1ccc(CNC(=O)c2ccc3c(c2)N(CC)CCS3)cc1 returned MPTP inh 0.0, dFosB activator -3.9, HSF1 activator 54.5*, HSP90 inh -3.3, Platelet DG rel 19.3 and HSF1 inh 34.0.
For CCOC(=O)Cn1c(=O)oc2cc(S(=O)(=O)N3CCN(C(=O)c4ccco4)CC3)ccc21 the results were MPTP inh 0.2, dFosB activator 7.4, HSF1 activator 71.3*, HSP90 inh -0.4, Platelet DG rel -1.8 and HSF1 inh 30.0.
For COc1ccc(C2Nc3ccccc3C(=O)N2Cc2ccco2)cc1COc1ccc(F)cc1 (stereo not drawn) the results were MPTP inh 2.3, dFosB activator -18.2, HSF1 activator 103.0*, HSP90 inh 1.3, Platelet DG rel 9.2 and HSF1 inh 66.6.
Screening COc1ccccc1NC(=O)c1cnc(SCC(=O)NCC2CCCO2)n(C)c1=O (stereo not drawn) returned MPTP inh -0.9, dFosB activator 3.5, HSF1 activator 170.9*, Platelet DG rel 22.7 and HSF1 inh 163.9.
For Cc1csc(NC(=O)c2ccc3ccccc3n2)n1 the results were MPTP inh 0.9, dFosB activator -28.0, HSF1 activator 54.7*, HSP90 inh 6.7, Platelet DG rel 7.4 and HSF1 inh 25.6.
Screening COc1cc([C@@H]2CC=C(C(=O)O)CN2S(=O)(=O)c2ccc(C)cc2)cc(OC)c1OC returned MPTP inh -2.5 and dFosB activator -1.7.
`O=C(NC(=S)Nc1cc(C(F)(F)F)ccc1Cl)c1ccccc1` gave MPTP inh -1.7, dFosB activator 6.6, HSF1 activator 20.2, HSP90 inh -4.0, Platelet DG rel -25.6 and HSF1 inh 2.8.
